MsrA act – activates bovine MsrA enzyme; activation, % at 10.6 µM; purified bovine MsrA, absorbance read-out; 0.3% of 360,000 active; in the data active = activation above about 7.5%;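 note: 0% = vehicle and 100% = reference activator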
PP1 inh – counter-screen for PP5 inhibitors: inhibitors of human PP1-alpha; P62136; purified PP1alpha, OMFP fluorescence; inhibition, % at 6.7 µM; 0.9% of 320,000 active; AID 2235;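 active = inhibition above the mean inhibition of all tested compounds plus 3 SD, computed separately for each screening campaign, cut at about 15% in these data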
Target sequence (P62136 whole entry, looked up): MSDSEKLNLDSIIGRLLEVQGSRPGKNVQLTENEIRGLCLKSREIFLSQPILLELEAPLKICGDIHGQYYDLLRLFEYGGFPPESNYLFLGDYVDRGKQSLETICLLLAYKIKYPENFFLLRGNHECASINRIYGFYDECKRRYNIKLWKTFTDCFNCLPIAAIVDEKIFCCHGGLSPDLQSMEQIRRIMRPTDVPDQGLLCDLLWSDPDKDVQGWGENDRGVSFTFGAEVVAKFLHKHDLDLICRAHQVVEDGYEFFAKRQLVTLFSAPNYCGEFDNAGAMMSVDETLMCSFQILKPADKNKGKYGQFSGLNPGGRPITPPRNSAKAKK
MsrA inhibitor – inhibitors of bovine MsrA | purified bovine MsrA, absorbance read-out | inhibition, % at 15.5 µM | 0.75% of 360,000 active | AID 651718; in the data active = inhibition above about 4.5%;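 note: 0% = vehicle wells with enzyme and 100% = reference inhibitor wells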
ZTA DNA inh – blocks Epstein-Barr virus ZTA, an EBNA-1 counter-screen; P03206; ZTA-DNA binding, fluorescence polarization; inhibition, % at 11 µM; 0.15% of 320,000 active; AID 2234; in the data active = inhibition above about 33%
Target sequence (P03206 whole entry, looked up): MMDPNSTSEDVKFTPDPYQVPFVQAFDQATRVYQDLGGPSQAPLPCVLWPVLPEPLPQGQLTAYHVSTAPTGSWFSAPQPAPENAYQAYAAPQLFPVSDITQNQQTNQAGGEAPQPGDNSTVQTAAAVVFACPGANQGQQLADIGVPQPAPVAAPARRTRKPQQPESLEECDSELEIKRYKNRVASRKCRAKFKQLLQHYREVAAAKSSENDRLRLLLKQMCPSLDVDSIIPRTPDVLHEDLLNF
PP5 inh – inhibitors of human protein phosphatase 5 (PP5). P53041. purified PP5c, OMFP substrate fluorescence. inhibition, % at 6.7 µM. 0.18% of 320,000 active. AID 1987;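 active = inhibition above the campaign's mean inhibition across all tested compounds plus 3 SD, cut at about 9.5% in these data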;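 note: 0% = DMSO only and 100% = 100 µM cantharidin control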
EBNA-1 inh – blocks EBNA-1 binding to DNA; EBNA-1 DNA binding, fluorescence polarization; inhibition, % at 14.8 µM; 0.34% of 300,000 active; in the data active = inhibition above about 28%
PP5 conf – confirmation of human PP5 phosphatase inhibitors | shares compounds with PP5 inh | Purified PP5, fluorogenic phosphatase substrate, fluorescence | inhibition, % at 6.7 µM | 22% of 460 active; in the data active = inhibition above about 9.5%
PP1 inh counter – inhibits human PP1 phosphatase in PP5 counter-screen; 4% of 460 active; shares compounds with PP5 inh; PP1 enzyme, fluorescent phosphatase substrate; inhibition, % at 6.7 µM; in the data active = inhibition above about 16%
The depositor's hits bear a star; . = no result shown. Compounds with a hit are over-represented: about 2.3% of the library has one in this group of screens.

SMILES | MsrA act | PP1 inh | MsrA inhibitor | ZTA DNA inh | PP5 inh | EBNA-1 inh | PP5 conf | PP1 inh counter
CC1(C)CC(=O)C2=C(C1)c1c(ccc3ccccc13)NC2c1ccc(OCC(=O)O)cc1 (stereo unspecified) | -2 | -2 | 2 | -4 | 9.8* | -1 | -2 | 1
NNC(=O)CCc1ccc(S(=O)(=O)N2CCOCC2)cc1 | -1 | -3 | . | 0 | 11* | -5 | -1 | -1
O=C(c1cc(-c2ccc(Cl)cc2)n(-c2ccc(Cl)cc2)n1)N1CCOCC1 | -1 | -1 | 1 | -1 | 13* | -6 | -3 | -1
O=C(CSc1nnc(-c2ccncc2)o1)N1CCc2ccccc2C1 | -2 | -3 | 0 | -4 | -1 | -6 | . | .
COc1ccc(C(=O)Nc2ccc(S(=O)(=O)N3CCCCC3C)cc2)c(OC)c1OC (stereo unspecified) | -1 | 0 | 0 | -1 | 11* | 0 | 1 | 2
Cc1ccc(OCCn2cc(/C=N/NC(=O)c3ccncc3)c3ccccc32)cc1 | 0 | 8 | 3 | -2 | 9.9* | 1 | 1 | 3
O=C(CC1S/C(=N/N=C/C=C/c2ccccc2)NC1=O)Nc1ccc(Cl)c(Cl)c1 (stereo unspecified) | -2 | 2 | 0 | -6 | 2 | -1 | . | .
COc1cc(C=O)ccc1OCCSc1ccc(Cl)cc1 | -2 | 0 | 1 | -14 | 15* | -10 | -1 | -1
O=c1c2cc(N3CCOCC3)ccc2[nH]c(=S)n1Cc1ccco1 | -5 | 9 | 1 | -8 | 10* | -1 | -3 | -1
CC(=O)C1=C(c2ccc(Br)cc2)C(=O)c2ccccc2C1=O | 2 | 8 | 1 | -16 | 11* | -1 | 10* | 5
O=C(O)C(CCC(C(=O)O)c1ccccc1)c1ccccc1 (stereo unspecified) | -1 | . | 1 | . | . | . | . | .
O=C(CNC(=O)c1ccc(Cl)cc1)NCCCn1ccnc1 | 5 | -2 | 0 | 8 | -2 | -1 | . | .
CCn1c(=O)c([N+](=O)[O-])c(N2CCN(Cc3ccc4c(c3)OCO4)CC2)c2ccccc21 | -4 | -2 | 2 | 11 | 10* | -1 | -4 | -2
C=CCN1C=C2C(=O)C(C)(OC(=O)CCC(=O)OC)C(=O)C(Br)=C2C=C1c1ccc(OC)cc1 (stereo unspecified) | 0 | 7 | . | 20 | 12* | 7 | 38* | 18*
O=C1C(Nc2ccccc2)=C(N2CCCCC2)C(=O)c2ccccc21 | -3 | 2 | 1 | -5 | 10* | 0 | 33* | 0
O=C1NC(=O)C(=C2CCOC2=O)N1 | -4 | . | 1 | . | . | . | . | .
CCSc1nnc(NC(=O)CSc2sc3c(O)cc(=O)[nH]c3c2C#N)s1 | -4 | 5 | 4 | 14 | 1 | -6 | . | .
C=CCN1C(=O)c2n[nH]c(COC)c2C1c1ccc(F)cc1 (stereo unspecified) | . | . | 0 | . | . | . | . | .
O=C(CC(=O)Nc1ccc(F)cc1)Nc1ccc(F)cc1 | -2 | 4 | -1 | 4 | 1 | -10 | . | .
CCN1CCN(C(=O)C(N)Cc2ccccc2)CC1 (stereo unspecified) | -2 | -3 | 1 | -2 | -1 | -2 | . | .
COc1cccc(NC(=O)c2ccc(NC(=O)C3CC(=O)OC34CCCCC4)cc2)c1 (stereo unspecified) | -2 | -1 | -1 | -1 | 2 | 5 | . | .
COc1cc(OC)c(C2C(C(=O)Nc3ccc(C)cc3C)=C(C)Nc3ncnn32)cc1OC (stereo unspecified) | -3 | 2 | 0 | -1 | 15* | -13 | -3 | -3
CCCCCC(=O)Nc1ccc(N2CCOCC2)c(S(=O)(=O)Nc2ccc(OC)cc2)c1 | -1 | -2 | -1 | 11 | 4 | 7 | . | .
CCCc1cc(=O)oc2cc(OC(C)C(=O)NCC3CCC(C(=O)O)CC3)c(Cl)cc12 (stereo unspecified) | -4 | 1 | 2 | 4 | 0 | 3 | . | .
O=S(=O)(c1ccc(Br)s1)n1cccn1 | -1 | -3 | 0 | -13 | 12* | -2 | -3 | -4
SMILES | MsrA act | PP1 inh | MsrA inhibitor | ZTA DNA inh | PP5 inh | EBNA-1 inh | PP5 conf | PP1 inh counter
CC(C)CCN(C(=O)COc1ccc(C#N)cc1)c1c(N)n(Cc2ccccc2)c(=O)[nH]c1=O | . | -6 | . | -10 | 0 | 0 | . | .
Cc1cccc(C)c1Nc1nnc(SCc2nc3ccccc3c(=O)[nH]2)s1 | -13 | -3 | 0 | -20 | 1 | 4 | . | .
CN1CCC(NC(=O)Nc2ccc(Br)cc2)CC1 | -4 | -4 | 0 | -4 | 13* | 2 | -4 | -5
CC(=O)Nc1ccc(-c2ccnc3c2CC(C(=O)NCC2CCOCC2)O3)cc1 (stereo unspecified) | -5 | . | 1 | . | . | . | . | .
NC(=O)CSc1nc2ccccc2c(=O)n1-c1ccccc1 | -3 | -1 | 0 | -7 | 1 | -1 | . | .
COc1ccccc1/C=N/Nc1cc(N(C)C)nc(N(C)C)n1 | -5 | -4 | 0 | -12 | 18* | 8 | 30* | 5
O=C(Nc1ccccc1C(=O)N1CCOCC1)C1CC(=O)N(C2CCCC2)C1 (stereo unspecified) | -9 | 1 | -2 | -18 | 13* | -9 | -3 | -4
C/C(=N\N1CCN(c2ccccc2)CC1)c1ccc(O)cc1 | 1 | . | 1 | . | . | . | . | .
COc1cccc2[nH]c3ccccc3c(=O)c12 | -2 | -3 | . | -10 | 1 | 9 | . | .
COc1ccccc1NC(=O)c1ccc(Br)c(S(=O)(=O)N2CCCC2)c1 | -10 | -3 | 1 | 10 | 4 | 0 | . | .
CC(=O)c1ccc(NC(=O)C2C3C=CC(O3)C2C(=O)O)cc1 (stereo unspecified) | -10 | 4 | 0 | -3 | 24* | -13 | 3 | 8
O=C(O)C1C2C=CC(O2)C1C(=O)Nc1ccc2c(c1)OCCO2 (stereo unspecified) | . | 7 | . | -8 | 15* | -1 | 1 | 10
FC(F)Oc1ccc(NC(=S)N2CCc3ccccc32)cc1 | -4 | 0 | 1 | 15 | -2 | 7 | . | .
O=c1ccc(-c2ccc([N+](=O)[O-])cc2)nn1-c1ccccc1 | -3 | 1 | 0 | -6 | 0 | 6 | . | .
COc1ccc(OC)c2sc(N(CCN(C)C)C(=O)c3cc(Cl)sc3Cl)nc12 | -3 | 0 | -1 | -6 | 11* | -16 | 0 | 0
Cc1cc(/C=C(\C#N)C(=O)Nc2ccccc2)c(C)n1-c1ccc(C(=O)O)cc1 | -6 | -3 | 1 | 12 | -2 | 7 | . | .
CCCN(CC1CC1)c1nc(N)c2c(N)nc(OC)cc2c1C#N | -1 | 4 | 1 | -22 | 12* | -18 | 39* | 5
